# Assay outcomes: PubChem, several laboratories
# NSD2 inh: NSD2 (human) methyltransferase inhibition; AID 743445; hit rate 0.54% among 310,000; NSD2 peptide methylation, AlphaScreen, 120 min; inhibition, % at 12.5 µM; in the data active = inhibition above about 50%
# SUMO HTRF inh: SUMOylation inhibition. P63279. HTRF SUMOylation assay, SAE1/SAE2 + UBC9, in vitro. inhibition, % at 35 µM. hit rate 0.36% among 290,000; in the data active = inhibition above about 50%, passing the limit was not always enough
# Casp6 inh: caspase-6 (human) enzyme inhibition. purified caspase-6, Z-VEID-R110 cleavage fluorescence. AID 686996. hit rate 0.53% among 350,000. inhibition, % at 12.5 µM;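 active = mean inhibition across replicates at least about 35%, with every replicate also reaching that limit, limit read from the data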
# SIRT5 block: blocks human SIRT5 desuccinylation of peptide | AID 652115 | inhibition, % at 15 µM | hit rate 1.1% among 330,000 | Purified SirT5, succinyl-peptide AMC, trypsin-coupled fluorescence; in the data active = inhibition above about 15%
# Numbers stand for hits; 0 = inactive; - = no result shown. Rows were chosen to be rich in hits. Some 1.6% of all compounds tested hit in one or more screens of this group.
SMILES,NSD2 inh,SUMO HTRF inh,Casp6 inh,SIRT5 block
C[C@H](CO)N1C[C@H](C)[C@H](CN(C)C(=O)c2ccccc2)Oc2cc(C3=CCCC3)ccc2S1(=O)=O,-,-,0,0
O=C(CSc1ccc(-c2ccccn2)nn1)N1CCCCC1,0,0,0,15
O=C(C[C@@H]1CC[C@@H](NC(=O)C2CCOCC2)[C@H](CO)O1)NCc1ccncc1,-,-,0,0
Oc1ccc(/C=N/Nc2ccnc3cc(Cl)ccc23)cc1O,0,0,47,-
Cc1ccc(S(=O)(=O)CCC(=O)NC2CCCCC2)cc1,0,-,0,0
Cc1cc(C)c2c(CN3CCOCC3)cc(=O)oc2c1,0,0,0,30
C[C@@H]1CN([C@@H](C)CO)S(=O)(=O)c2ccc(C3=CCCCC3)cc2O[C@@H]1CN(C)S(=O)(=O)c1ccc(F)cc1,-,-,0,22.3
CCOc1ccc(-n2c(N)c(C(=O)NCc3ccco3)c3nc4ccccc4nc32)cc1,-,0,-,-
O=C(CSc1nnc(NC(=O)c2ccco2)s1)Nc1cccc(F)c1,0,0,0,22
COc1ccc2c3c(n(C)c2c1)[C@H](CO)N(Cc1nccs1)CC31CN(C(=O)CN(C)C)C1,-,-,0,0
CC(C)C1C(=O)N(Cc2cn(Cc3ccco3)nn2)CCS(=O)(=O)N1Cc1ccc(-c2cccc(N(C)C)c2)cc1 (configuration not stated),-,-,0,-
COc1ccc2c3c(n(C)c2c1)[C@@H](CO)N(C(=O)C1CCCC1)CC31CCN(C(=O)c2ccncc2)CC1,-,-,0,0
O=C1C=C(N2CCOCC2)c2cccc3cccc1c23,-,-,0,-
C[C@H](CO)N1C[C@H](C)[C@H](CN(C)S(=O)(=O)c2ccc(Cl)cc2)Oc2ccc(NC(=O)Nc3ccc(F)cc3)cc2C1=O,-,-,0,15
O=C(O)CN1C(=O)/C(=C\c2cc(Br)ccc2OCc2ccc(Cl)cc2Cl)SC1=S,0,0,86,0
O=C(Nc1ccccc1)Nc1ccno1,0,57,0,0
O=[N+]([O-])c1cccc(-c2csc(Nc3ccccc3)n2)c1,0,0,0,0
C[C@@H]1CN([C@H](C)CO)S(=O)(=O)c2ccc(C3=CCCCC3)cc2O[C@@H]1CN(C)C(=O)Cc1cccnc1,-,-,0,15
CCCC#Cc1ccc2c(c1)O[C@@H](CN(C)C(=O)c1ccccc1F)[C@@H](C)CN([C@H](C)CO)S2(=O)=O,-,-,0,20
CCOC(=O)N1CCN(C(=O)c2cccn3c(=O)c4sccc4nc23)CC1,0,0,-,-
CC1(C)NC(=O)N(CCOCCOc2ccccc2-c2ccccc2)C1=O,0,0,0,26
COc1ccccc1-n1c(SCC(=O)O)nc2c(sc(=S)n2-c2ccc(C)c(C)c2)c1=O,0,0,0,17
Cc1noc(C)c1NC(=O)N(C)C[C@H]1Oc2ncc(C#CC(C)C)cc2C(=O)N([C@H](C)CO)C[C@H]1C,-,-,0,0
CCNC(=O)C[C@H]1CC[C@H]2[C@@H](COc3ccc(NC(=O)c4cccc(OC)c4)cc3C(=O)N2C)O1,-,-,0,0
CC(=O)NN1C(=O)/C(=C/c2ccc(Br)o2)SC1=S,0,0,-,-
SMILES,NSD2 inh,SUMO HTRF inh,Casp6 inh,SIRT5 block
Cc1ccc(S(=O)(=O)N2[C@@H](c3ccc(Br)cc3)C(C(=O)O)=CC[C@H]2c2ccc(C(C)C)cc2)cc1,-,-,0,15
COCCn1nnnc1C(c1cc2cc(OC)ccc2[nH]c1=O)N1CCC(Cc2ccccc2)CC1 (configuration not stated),0,0,0,17
O=C(c1ccccc1F)N1CC(=O)N2[C@H](C1)[C@@H](c1ccc(-c3cccnc3)cc1)[C@@H]2CO,-,-,0,0
CN(C)CCCCCCNC(=O)[C@@H]1C[C@@H]2C(=O)NCC(=O)N2[C@@H]1c1cccc(OCCO)c1,-,-,0,18
Nc1ccc2nc(-c3cccc(-c4nc5ccc(N)cc5[nH]4)n3)[nH]c2c1,0,0,0,0
COc1ccc(OC)c(CN2CCN(CCCc3ccccc3)C(CCO)C2)c1 (configuration not stated),0,0,0,0
CSCCC(NC(=O)OCc1ccccc1)C(=O)NC(Cc1c[nH]c2ccccc12)C(=O)O (configuration not stated),0,-,0,-
Cc1ccc(C(=O)N(Cc2nc(-c3ccc(C)cc3)no2)C(C)C)cc1,-,0,0,16.8
O=C(c1ccc([N+](=O)[O-])cc1)N(c1ccccn1)c1ccccn1,0,0,0,20
